Laboratory results as given in PubChem BioAssay AID588852 (The Scripps Research Institute Molecular Screening Center, 2011).
The whole screen tested about 360,000 compounds, of which about 4,600 (1.3%) were called active.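 How the source made its calls: active means percent inhibition above its own plate's cutoff, namely the mean of that plate's compound wells plus 3 SD; inactive means the rest.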 This excerpt belongs to a sample that is enriched for actives.

The molecules below were run against Muscarinic acetylcholine receptor M1 (Homo sapiens) (UniProt P11229) (assay: human M1 muscarinic receptor antagonists, primary screen, CHO-K1 cells, Fluo-8 calcium fluorescence, 1536-well (AID 588852;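 further: peak over basal fluorescence ratio during 140 s after agonist addition; 0% = ACh EC80 plus DMSO and 100% = DMSO alone without agonist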)). Details: CHO-K1 hM1, Fluo-8 calcium fluorescence, ACh EC80 antagonist; at 3 µM; stronger effect = higher value.
Sequence of Muscarinic acetylcholine receptor M1 (Homo sapiens) (P11229 whole entry, looked up): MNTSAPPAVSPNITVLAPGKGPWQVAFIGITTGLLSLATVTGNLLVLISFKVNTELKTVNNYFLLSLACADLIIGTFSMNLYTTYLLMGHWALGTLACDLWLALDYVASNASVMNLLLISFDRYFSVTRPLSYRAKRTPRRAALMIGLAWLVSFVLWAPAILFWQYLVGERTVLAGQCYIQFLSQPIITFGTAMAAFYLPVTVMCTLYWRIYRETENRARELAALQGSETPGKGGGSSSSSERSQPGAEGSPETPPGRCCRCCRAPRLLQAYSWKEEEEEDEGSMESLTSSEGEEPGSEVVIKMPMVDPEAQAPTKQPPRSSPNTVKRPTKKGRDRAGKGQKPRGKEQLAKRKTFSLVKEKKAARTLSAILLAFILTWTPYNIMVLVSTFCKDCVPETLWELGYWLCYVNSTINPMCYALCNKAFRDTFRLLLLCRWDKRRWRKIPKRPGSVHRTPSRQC

| Structure (SMILES) | inhibition |
| --- | --- |
| CNS(=O)(=O)c1cnccc1N1CCN(c2cccc(C)c2)CC1 | -21.3% (inactive) |
| COc1ccc(/C=C/C(=O)c2c(O)cc(OC)cc2OC)cc1 | 4.93% (inactive) |
| Cc1ccc(C)c(NC(=O)C(OC(=O)c2ccc(C)s2)c2ccccc2)c1 (stereo not given) | -2.69% (inactive) |
| COc1ccccc1-n1c(SCC(=O)Nc2cccc(C(=O)O)c2)nnc1-c1ccccc1O | -23.3% (inactive) |
| CCOC(=O)[C@H]1[C@H]2COc3ccc(Br)cc3[C@@H]2N2C(=O)CN(C)C(=O)[C@@]12C | -4.45% (inactive) |
| Cc1cc(=O)oc2c3c(cc(OCC(=O)NCC(O)c4ccccc4)c12)OC(C)(C)CC3 (stereo not given) | -9.2% (inactive) |
| OC(c1ccccc1)C(CN1CCOCC1)c1ccccc1 (stereo not given) | -25.3% (inactive) |
| COc1cc(OC)nc(N/N=C(\c2ccccc2)c2ccncc2)n1 | 1.36% (inactive) |
| COc1cccc(CNn2cn[nH]c2=S)c1OCc1ccccc1 | -12.7% (inactive) |
| CC(=O)c1cccc(NC(=O)C2CCN(C(=O)c3ccccc3Cl)CC2)c1 | -5.19% (inactive) |
| C=CCn1c2c(c3ccccc31)CCC2 | 3.67% (inactive) |
| O=C(NCC(O)c1nc2ccccc2[nH]1)c1ccc(Br)cc1 (stereo not given) | -13.3% (inactive) |
| Cc1cc2nc(-c3ccco3)c(Cc3cccc(F)c3)n2c(C)c1Br | -9.48% (inactive) |
| COc1ccc(CN2CCCC(C(=O)c3ccc(Cl)cc3)C2)cc1Cn1cncn1 (stereo not given) | 75.4% (active) |
| CCCCOc1ccc(C(=O)NN2CCN(C)CC2)cc1 | 44.4% (active) |
| CN1OC[C@@H]2CN(S(=O)(=O)c3cccc4ccccc34)[C@H](c3ccc(N4CCCCC4)cc3)C[C@@H]21 | 5.74% (inactive) |
| COC(=O)c1ccc2c(c1)S(=O)(=O)NC(=NCCCN1CCOCC1)S2 | -10.8% (inactive) |
| CC(=O)c1c(C)[nH]c(C(=O)COC(=O)c2cccc(S(=O)(=O)N(C)c3ccccc3)c2)c1C | 57% (active) |
| Cc1nc(NC(=O)CCC(=O)O)sc1C(=O)N(C)C | 2.74% (inactive) |
| COc1ccc(S(=O)(=O)NC(C)C(=O)NCc2ccncc2)cc1Cl (stereo not given) | 25.1% (active) |
| O=S(=O)(/C=C/c1ccccc1)N1CCNCC1 | -8.17% (inactive) |
| Cc1sc2ncn(CC(=O)NCCCC(=O)N3CCN(c4ccccc4F)CC3)c(=O)c2c1C | 9.4% (inactive) |
| Cc1ccc(Cl)c(OCC(=O)NN2CCN(C)CC2)c1 | -16.2% (inactive) |

| Structure (SMILES) | inhibition |
| --- | --- |
| Cc1nn(C)c(Cl)c1CN1CCC(Oc2ccc(C(=O)N3CCCC3)cc2)CC1 | 8.44% (inactive) |
| COc1cc(C(=S)N2CCOCC2)ccc1O | 0.12% (inactive) |
| CSCCC(c1nnnn1Cc1ccccc1)N1CCN(C/C=C/c2ccccc2)CC1 (stereo not given) | -4.53% (inactive) |
| O=C(c1ccco1)N1CCN(CCOc2ccccc2)CC1 | -9.86% (inactive) |
| COC(=O)CCSc1nccn1Cc1ccccc1 | -11.6% (inactive) |
| CC(Oc1cc2oc(=O)c3c(c2cc1Cl)CCCC3)C(=O)NCc1ccncc1 (stereo not given) | 1.37% (inactive) |
| CCOC(=O)c1ccc(NC(=O)CS(=O)(=O)c2cn(CC)c3ccccc23)cc1 | -2.75% (inactive) |
| CCNCCC(=O)N1c2ccccc2Sc2ccc(NC(=O)OCC)cc21 | 56% (active) |
| CC(C)(C)N1C(=O)c2c(C(=O)OCc3ccccc3)[nH]c(-c3ccccc3)c2C1=O | -12.3% (inactive) |
| COc1cccc(-n2cc3c(c2-c2ccccc2)c(=O)n(C)c(=O)n3C)c1 | 36.7% (active) |
| CCc1ccc(NC(=O)CN2C(=O)COc3ccc(S(=O)(=O)N4CCCC4)cc32)cc1 | -15.9% (inactive) |
| COc1ccc(NC(=O)CN(C)C(=O)c2cccc(S(=O)(=O)N3CCN(c4ccccc4)CC3)c2)cc1 | 57.7% (active) |
| CCN(CC)CCCC(C)n1c2nc(=O)[nH]c(=O)c-2nc2cc(Cl)ccc21 (stereo not given) | 49.8% (active) |
| Cc1ccc(C(=O)Nc2ccc3c(c2)OCCO3)cc1S(=O)(=O)N1CCOCC1 | -13.2% (inactive) |
| CN(C)C(CNC(=O)c1cccc(S(=O)(=O)Nc2ccc(Br)cc2)c1)c1ccco1 (stereo not given) | -0.14% (inactive) |
| CCN(CC(=O)Nc1c(F)cccc1F)C(=O)Cc1cccs1 | -16.3% (inactive) |
| CCN1C(=O)[C@@H]2[C@@H]3CN(S(=O)(=O)c4ccccc4C)[C@@H](c4ccc(Cl)cc4)[C@@H]3C(=O)C[C@@H]2C1=O | 4.67% (inactive) |
| Clc1cccc(Cc2c(-c3cccc(Cl)c3)nc3ccc(Cl)cn23)c1 | -29.8% (inactive) |
| Cc1ccc2nc(NC(=O)CSc3nc(=O)n(CCCN(C)C)c4c3CCC4)sc2c1 | 8.16% (inactive) |
| CC(=O)N[C@H]1[C@H]([C@H](O)[C@H](O)CO)OC(C(=O)O)=C[C@@H]1O | -23.4% (inactive) |
| Cn1nccc1NS(=O)(=O)c1ccc(F)cc1 | -14.9% (inactive) |
| CCN1CCN(CCNC(=O)c2ccc(/C=C3/Sc4ccccc4N(Cc4cccc(C)c4)C3=O)cc2)CC1 | 35.2% (active) |
| Cn1c(SCC(=O)N2CCCc3ccccc32)nc2ccccc2c1=O | 31.9% (active) |

| Structure (SMILES) | inhibition |
| --- | --- |
| O=C(CC1CCCCC1)Nc1c2c(nn1-c1ccc(F)cc1)CS(=O)(=O)C2 | 104% (active) |
| CC(NC(=O)c1ccccc1SCC(=O)N1CCCC1)c1ccccc1 (stereo not given) | -16.6% (inactive) |
| CN1CCN(S(=O)(=O)c2cccc(C(=O)N3CCc4ccccc43)c2)CC1 | 6.81% (inactive) |
| CC(=O)N(Cc1cc(=O)[nH]c2ccccc12)c1ccc(C)cc1C | -12.4% (inactive) |
| NC(=O)C1=C[C@@H](c2csc3ccccc23)C[C@@H](OCc2ccc(CO)cc2)O1 | -1.54% (inactive) |
| Fc1cccc2ncnc(OCc3ccccc3)c12 | -13.7% (inactive) |
| CCN(CC)S(=O)(=O)c1ccc(OC(C)C)c(N)c1 | -11.4% (inactive) |
| CCn1c(CNC(=O)c2cc(OC)c(OC)c(OC)c2)cc2cc(C)ccc21 | 47.9% (active) |
| COc1ccccc1OCC(=O)Nc1c2c(nn1-c1ccc(F)cc1)CS(=O)(=O)C2 | -12.4% (inactive) |
| CCOc1ccc(NC(=O)c2ccc(NC(=O)COC(=O)c3ccc(NC(=O)CC#N)cc3)cc2)cc1 | 7.32% (inactive) |
| CCN(CC)S(=O)(=O)c1ccc(N(C)Cc2cccc(OC)c2OC)nc1 | 7.81% (inactive) |
| COc1ccccc1CNC(=O)CCCn1c(=O)c2ccccc2n(CC(=O)NC2CCCC2)c1=O | -13.2% (inactive) |
| O=C(CCS(=O)(=O)c1ccccc1Cl)Nc1ccc(S(=O)(=O)Nc2ncccn2)cc1 | -5.9% (inactive) |
| CCC1Oc2ccccc2N(CC(=O)NCCCN2CCN(CC)CC2)C1=O (stereo not given) | -1.31% (inactive) |
| NC(=O)C1(N2CCCC2)CCN(Cc2ccccc2)CC1 | 2.73% (inactive) |
| NC(c1csc(NC(=O)Nc2ccccc2Oc2ccccc2)n1)c1ccccc1Cl (stereo not given) | -3.63% (inactive) |
| CCOc1cc(/C=N/NC(=O)c2ccc(CSc3nncn3C)cc2)ccc1OCC(=O)N1CCOCC1 | -1.07% (inactive) |
| COC(=O)c1ccc(NC(=O)CSc2nnc(-c3ccncc3)n2C)cc1 | -9.95% (inactive) |
| C=CCC1(CC=C)CCCN1C(=O)c1cc(COc2ccc(-n3cncn3)cc2)on1 | 38.7% (active) |
| COc1ccc(C)cc1NC(=S)Nc1ccccc1SC | -4.63% (inactive) |
| N#C[C@]1(S(=O)(=O)c2ccccc2)C[C@@H]2ON=C(c3cccc(Br)c3)[C@@H]2C1 | 33.5% (active) |
| CCOC(=O)N1CCN(Cc2nnc(-c3ccccc3Cl)o2)CC1 | -15.1% (inactive) |
| O=C(O)C1C2C=CC(O2)C1C(=O)NCCc1cccc(Cl)c1 (stereo not given) | -2.69% (inactive) |

| Structure (SMILES) | inhibition |
| --- | --- |
| CCCC[C@@H]1CN=C(N)N1CCCC | 8.39% (inactive) |
| CCc1ccc(C(=O)OCC(=O)NCC(F)(F)F)cc1 | -11.6% (inactive) |
| Cc1nc2cc(NC(=O)Nc3cccc(F)c3)ccc2n1C | -17.2% (inactive) |
| Cc1nn(Cc2ccc(C(=O)N3N=C(C(F)F)CC3(O)C(F)F)cc2)c(C)c1[N+](=O)[O-] (stereo not given) | -0.52% (inactive) |
| Cc1cc(OCCN2CCCC2)cc(C(C)C)c1 | 82.3% (active) |
| COc1ccc(C(CCN(Cc2ccc(OC)c(OC)c2)C(=O)CCl)c2ccccc2)cc1 (stereo not given) | -0.77% (inactive) |
| CCc1cc2c(N3CCN(c4nnc(CC)s4)CC3)ncnc2s1 | 6.82% (inactive) |
| c1ccc2c(c1)CSc1sccc1C2=C1CCNCC1 | 99.6% (active) |
| CC(=O)c1c(O)cc2n(c1=O)-c1ccc(Cl)cc1C2(C)C | -13.4% (inactive) |
| CC(C)(C)OC(=O)N1CCN(C(=O)c2[nH]c(C(F)(F)F)nc2-c2ccccc2)CC1 | -33.3% (inactive) |
| COc1ccc(CN(C)C(=O)Cc2c[nH]c3ccccc23)c(OC)c1OC | -18.1% (inactive) |
| CC12CCC(=O)C=C1CCC1C2C(O)CC2(C)C1CCC2(O)C(O)CO (stereo not given) | -14.1% (inactive) |
| O=C(c1ccc(N2CCOCC2)c([N+](=O)[O-])c1)N1CCN(c2ccccc2F)CC1 | -20.3% (inactive) |
| c1ccc2cc(OCCN3CCCC3)ccc2c1 | -1.41% (inactive) |
| O=C(O)C(c1cccs1)C1(O)CCCCC1 (stereo not given) | -1.29% (inactive) |
| COc1cccc(-c2cnc3c(NC(C)=O)cc(-c4cc(F)ccc4OC)cn23)c1 | 13.1% (inactive) |
| CC1(C)CC(N2CCN(C(c3ccccc3)c3ccccc3)CC2)=CC(=[N+]2CCCCC2)C1 | 72.8% (active) |
| O=C(CCc1ccc(S(=O)(=O)N2CCOCC2)cc1)OCC(=O)c1ccc(Br)cc1 | 9.26% (inactive) |
| CC1CCC2(CC1)NC(=O)N(CC(=O)NCc1ccco1)C2=O (stereo not given) | 16.7% (inactive) |
| CCc1cccc(NC(=O)COC(=O)C2CCN(c3ccc(C(F)(F)F)cn3)CC2)c1 | 2.01% (inactive) |
| CSc1ccccc1C(=O)Nc1cccc(C(C)=O)c1 | 0.3% (inactive) |
